Data on 37 compounds can be found in PubChem BioAssay (EPA / NIEHS).

Several values for one entry are separate records, joined by “and”; a condition that tells them apart may be missing. Equal values may be shown once. Records with an inconclusive call do not appear. Activity calls are given as the source filed them. Rule for the calls, unless noted: active = hit-call score of the fitted dose curve at least 0.9, where 1 is the maximum; inconclusive = response in the unintended direction; inactive = score below 0.9.

Assay [1] has as its target human Retinoid X Receptor beta (RXRb), RXRB (gene 6257) (UniProt P28702). As to the kind of experiment: ATG_RXRb_TRANS: Attagene TRANS-FACTORIAL HepG2 Assay for human Retinoid X Receptor beta (RXRb) (AID 2283013). A digest of the protocol: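 Multiplexed TRANS reporter assay in HepG2; 24 h dosing; reporter mRNA by RT-PCR/CE fluorescence; gain-of-signal relative to DMSO.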

Assay [2] deals with human Thyroid Receptor alpha (THRa1), THRA (gene 7067) (UniProt P10827). As to the kind of experiment: ATG_THRa1_TRANS: Attagene TRANS-FACTORIAL HepG2 Assay for human Thyroid Receptor alpha (THRa1) (AID 2283014). Put shortly:
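Transcripts from GAL4-UAS-driven reporters, measured after 24 h compound exposure by RT-PCR plus capillary electrophoresis of 6-FAM-labeled fragments, were fitted for gain of signal relative to DMSO. Cells: transiently transfected HepG2 expressing NR-Gal4 chimeras.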

Read-out in assay [3]: Interleukin-1 alpha (IL1a), IL1A (gene 3552)
As to the kind of experiment: BSK_BE3C_IL1a: BioMAP Diversity Plus: BE3C Assay for Interleukin-1 alpha (IL1a) Biomarker Activity (AID 2283016; active = hit-call score of the fitted dose curve at least 0.9, where 1 is the maximum; inactive = score below 0.9). The conditions noted are these: primary human bronchial epithelial cells; actives raise or lower the signal. A digest of the protocol: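 Cultures of primary human bronchial epithelial cells receive test chemical. After 24 h, IL-1a is quantified by ELISA, while parallel wells are fixed in TCA and SRB-stained for total protein. Changes in either direction are fitted relative to DMSO.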

Read-out in assay [4]: Monocyte Chemoattractant Protein-1 (MCP1), CCL2 (gene 6347)
Description: BSK_4H_MCP1: BioMAP Diversity Plus: 4H Assay for Monocyte Chemoattractant Protein-1 (MCP1) Biomarker Activity (AID 2283018; active = hit-call score of the fitted dose curve at least 0.9, where 1 is the maximum; inactive = score below 0.9). The conditions noted are these: primary human endothelial cells (HUVEC); actives raise or lower the signal. Put shortly: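 Readout: MCP-1 ELISA on compound-treated HUVEC, sampled 24 h post-dosing. Baseline and negative control DMSO; bidirectional fit. Overt toxicity checked alongside by sulforhodamine B protein staining at time of biomarker measurement.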

Read-out in assay [5]: Human Leukocyte Antigen - DR isotype (HLADR), HLA-DRA (gene 3122)
As to the kind of experiment: BSK_3C_HLADR: BioMAP Diversity Plus: 3C Assay for Human Leukocyte Antigen - DR isotype (HLADR) Biomarker Activity (AID 2283019; active = hit-call score of the fitted dose curve at least 0.9, where 1 is the maximum; inactive = score below 0.9;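 for outcome: ELISA of cell-surface HLA-DR on HUVEC 24 h after dosing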). The settings on record: primary human endothelial cells (HUVEC); actives raise or lower the signal. A digest of the protocol: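 Bidirectional fitting against DMSO was applied to the HLA-DR ELISA signal from human umbilical vein endothelial cells, 24 h post-dose. Cytotoxicity came from parallel SRB total-protein staining; 3C proliferation was counted by SRB at 48 h.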

Read-out in assay [6]: Interleukin-8 (IL8), CXCL8 (gene 3576)
Description: BSK_3C_IL8: BioMAP Diversity Plus: 3C Assay for Interleukin-8 (IL8) Biomarker Activity (AID 2283020; active = hit-call score of the fitted dose curve at least 0.9, where 1 is the maximum; inactive = score below 0.9). The conditions noted are these: primary human endothelial cells (HUVEC); actives raise or lower the signal. Put shortly: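 Human vascular endothelial cells (umbilical vein) in the 3C system; IL-8 level detected by ELISA at 24 h post-dose, with DMSO as baseline.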

Read-out in assay [7]: Monokine induced gamma interferon (MIG), CXCL9 (gene 4283)
As to the kind of experiment: BSK_3C_MIG: BioMAP Diversity Plus: 3C Assay for Monokine induced gamma interferon (MIG) Biomarker Activity (AID 2283021; active = hit-call score of the fitted dose curve at least 0.9, where 1 is the maximum; inactive = score below 0.9;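 for AC50: MIG protein level measured by immunoassay in the treated endothelial cultures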). The conditions noted are these: primary human endothelial cells (HUVEC); actives raise or lower the signal. Put shortly: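 After 24 h of treatment, human umbilical vein endothelial cultures (3C system) had their MIG biomarker level determined by ELISA, with DMSO serving as negative control.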

In assay [8] the target is human Vitamin D Receptor (VDR), VDR (gene 7421) (UniProt P11473). Description: ATG_VDR_TRANS: Attagene TRANS-FACTORIAL HepG2 Assay for human Vitamin D Receptor (VDR) (AID 2283022). Put shortly: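 Transactivation by an exogenous VDR-Gal4 chimera in transiently transfected HepG2 cells was measured as reporter transcript level 24 hours after chemical treatment. RT-PCR products were analysed by capillary electrophoresis and fitted in the positive direction relative to DMSO.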

Read-out in assay [9]: Monocyte Chemoattractant Protein-1 (MCP1), CCL2 (gene 6347)
As to the kind of experiment: BSK_3C_MCP1: BioMAP Diversity Plus: 3C Assay for Monocyte Chemoattractant Protein-1 (MCP1) Biomarker Activity (AID 2283017; active = hit-call score of the fitted dose curve at least 0.9, where 1 is the maximum; inactive = score below 0.9). The settings on record: primary human endothelial cells (HUVEC); actives raise or lower the signal. A digest of the protocol:
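MCP-1 was measured by ELISA 24 h after dosing in primary HUVEC 3C cultures and fitted in both directions relative to DMSO; cytotoxicity was checked by SRB total-protein staining in parallel wells.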

Read-out in assay [10]: E-selectin (Homo sapiens) (UniProt P16581)
As to the kind of experiment: BSK_3C_Eselectin: BioMAP Diversity Plus: 3C Assay for Eselectin Biomarker Activity (AID 2283015; active = hit-call score of the fitted dose curve at least 0.9, where 1 is the maximum; inactive = score below 0.9;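 note: cell surface E-selectin protein quantified by ELISA 24 h after dosing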). The conditions noted are these: primary human endothelial cells (HUVEC); actives raise or lower the signal. Put shortly: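 E-selectin ELISA readout, fitted bidirectionally relative to DMSO, taken 24 h post-dosing in HUVEC cultures of the 3C system. Overt cytotoxicity tracked with sulforhodamine B staining of parallel wells.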

human Vitamin D Receptor (VDR), VDR (gene 7421), sequence (P11473 whole entry, looked up, the tested form may be a part): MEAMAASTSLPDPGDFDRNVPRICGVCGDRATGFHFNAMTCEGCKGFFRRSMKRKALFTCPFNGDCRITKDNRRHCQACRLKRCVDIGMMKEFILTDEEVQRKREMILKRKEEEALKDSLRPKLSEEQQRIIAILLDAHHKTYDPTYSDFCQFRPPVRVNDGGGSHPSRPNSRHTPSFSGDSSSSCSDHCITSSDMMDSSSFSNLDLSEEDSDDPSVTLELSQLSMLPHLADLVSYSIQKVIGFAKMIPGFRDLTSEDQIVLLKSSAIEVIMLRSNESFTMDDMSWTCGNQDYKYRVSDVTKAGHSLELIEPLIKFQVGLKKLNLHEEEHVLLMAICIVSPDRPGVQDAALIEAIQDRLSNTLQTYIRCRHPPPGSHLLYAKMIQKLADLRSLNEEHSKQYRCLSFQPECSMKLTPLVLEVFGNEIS
human Thyroid Receptor alpha (THRa1), THRA (gene 7067), sequence (P10827 whole entry, looked up, the tested form may be a part): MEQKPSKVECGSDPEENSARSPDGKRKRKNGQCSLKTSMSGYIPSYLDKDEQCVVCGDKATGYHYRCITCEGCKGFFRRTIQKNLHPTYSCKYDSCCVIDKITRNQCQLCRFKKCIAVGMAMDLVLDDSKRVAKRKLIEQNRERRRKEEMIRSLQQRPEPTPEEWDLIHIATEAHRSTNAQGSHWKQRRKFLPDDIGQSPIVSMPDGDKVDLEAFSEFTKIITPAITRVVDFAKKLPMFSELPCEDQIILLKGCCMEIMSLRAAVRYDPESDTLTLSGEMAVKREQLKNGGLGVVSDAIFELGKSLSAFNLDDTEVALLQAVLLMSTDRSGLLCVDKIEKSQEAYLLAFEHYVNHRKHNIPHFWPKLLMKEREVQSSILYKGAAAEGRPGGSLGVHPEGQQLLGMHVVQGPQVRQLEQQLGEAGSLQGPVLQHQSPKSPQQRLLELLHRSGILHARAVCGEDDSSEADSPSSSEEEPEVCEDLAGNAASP
human Retinoid X Receptor beta (RXRb), RXRB (gene 6257), sequence (P28702 whole entry, looked up): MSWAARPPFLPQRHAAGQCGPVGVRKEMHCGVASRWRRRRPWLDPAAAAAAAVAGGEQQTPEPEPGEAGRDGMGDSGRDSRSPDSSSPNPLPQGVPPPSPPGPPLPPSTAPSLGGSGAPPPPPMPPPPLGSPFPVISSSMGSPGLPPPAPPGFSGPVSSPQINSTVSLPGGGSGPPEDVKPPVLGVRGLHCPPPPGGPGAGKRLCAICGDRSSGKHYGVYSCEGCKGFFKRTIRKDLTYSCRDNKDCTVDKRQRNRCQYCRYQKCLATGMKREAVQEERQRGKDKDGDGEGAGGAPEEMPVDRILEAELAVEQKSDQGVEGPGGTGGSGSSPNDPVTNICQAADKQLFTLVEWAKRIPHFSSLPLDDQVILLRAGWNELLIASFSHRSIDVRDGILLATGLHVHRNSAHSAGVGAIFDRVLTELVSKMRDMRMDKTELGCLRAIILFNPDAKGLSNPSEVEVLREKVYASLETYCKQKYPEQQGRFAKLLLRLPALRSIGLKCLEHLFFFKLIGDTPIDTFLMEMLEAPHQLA
E-selectin (Homo sapiens), sequence (P16581 whole entry, looked up): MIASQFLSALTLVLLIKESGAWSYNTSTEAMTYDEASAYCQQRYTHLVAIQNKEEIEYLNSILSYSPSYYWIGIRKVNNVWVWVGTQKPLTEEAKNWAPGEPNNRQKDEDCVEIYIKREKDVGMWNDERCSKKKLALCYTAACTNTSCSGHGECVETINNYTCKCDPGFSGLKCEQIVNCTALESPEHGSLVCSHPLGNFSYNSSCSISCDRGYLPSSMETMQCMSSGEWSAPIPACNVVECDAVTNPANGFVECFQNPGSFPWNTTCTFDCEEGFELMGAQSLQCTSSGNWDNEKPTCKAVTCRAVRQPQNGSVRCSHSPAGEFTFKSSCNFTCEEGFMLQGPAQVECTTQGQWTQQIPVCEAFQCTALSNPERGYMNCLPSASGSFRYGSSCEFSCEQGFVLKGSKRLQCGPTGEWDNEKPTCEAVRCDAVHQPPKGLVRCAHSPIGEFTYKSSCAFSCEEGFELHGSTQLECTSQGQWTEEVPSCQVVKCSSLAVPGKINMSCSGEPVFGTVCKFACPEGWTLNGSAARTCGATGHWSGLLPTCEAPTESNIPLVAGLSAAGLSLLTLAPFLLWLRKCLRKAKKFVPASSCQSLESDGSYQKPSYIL

As to `CCCCN(CCCC)C(=S)[S-].CCCCN(CCCC)C(=S)[S-].[Ni+2]`, the outcome in assay [1], in assay [2], in assay [3], in assay [4], in assay [5] and in assay [6] was inactive. For the same compound, the outcome in assay [7] and in assay [8] was inactive.
With `Cc1cc(Cl)ccc1OCCCC(=O)O`, in assay [1], the half-maximal activity concentration (AC50) (commonly the midpoint of the concentration-response curve, whichever way the signal moves) was 27.7 µM (active). The outcome in [2] and in assay [8] was inactive.
As for `C#CCO`, the call in [1], in [2] and in [8] was inactive.
Take `CCCCCCCCCCCCN(C)C`: the compound was classed as inactive in assay [1], in assay [2], in assay [3], in [4], in assay [5] and in assay [6]. Further, the result in assay [7] and in assay [8] was inactive.
As for `Cc1ccccc1OP(=O)(Oc1ccccc1C)Oc1ccccc1C`, the call in assay [1], in [2], in assay [7] and in assay [8] was inactive. Further, the AC50 in assay [3] is 10.7 µM (active); in assay [4] it was 6.27 µM (active); in assay [5] it was 6.21 µM (active); in assay [6], 5.37 µM (active).
Turning to `CN(C)C(=S)S`, the half-maximal activity concentration (AC50) in assay [1] was 27 µM (active); in assay [3], 29.6 µM (active). Moreover, the outcome in assay [2], in [4], in assay [5], in [6], in assay [7] and in [8] was inactive.
As for `c1ccc(-c2cccc(-c3ccccc3)c2)cc1`, the AC50 in [1] is 7.98 µM (active); in [3] it was 11.6 µM (active); in assay [4] it was 5.91 µM (active); in assay [5], 9.9 µM (active); in [6] it was 7.45 µM (active). For the same compound, the compound was classed as inactive in [2] and in assay [7].
On to `c1csc(-c2ccc(-c3cccs3)s2)c1`, for which the result in assay [1], in assay [2] and in [8] was inactive.
`C[CH2][Hg][S]c1ccccc1C(=O)O`: the concentration at half-maximal activity (AC50) in assay [1] is 1.72 µM (active). For the same compound, the compound was classed as inactive in assay [2] and in [8].
Take `CN(N=O)C(N)=O`: the outcome in assay [1], in assay [2] and in assay [8] was inactive.
`O=C1c2ccccc2C(=O)C1C(=O)C(c1ccccc1)c1ccc(Cl)cc1` (stereo not given): the compound was classed as inactive in [1] and in [8]. The AC50 in assay [2] is 7.69 µM (active).
Take `COc1ccccc1N`: the result in assay [1], in assay [2], in [3], in assay [4], in assay [5] and in assay [6] was inactive. Besides, the result in assay [7] was inactive.
In the case of `O=C(NC(=O)c1c(F)cccc1F)Nc1cc(Cl)c(OC(F)(F)C(F)C(F)(F)F)cc1Cl` (stereo not given), the result in assay [1], in assay [2] and in assay [8] was inactive.
Turning to `CCOP(=O)(OCC)SCCSCC`, the outcome in assay [1], in [2], in [3], in [4], in [5] and in assay [6] was inactive. Moreover, the outcome in [7] was inactive.
Turning to `O=S1OC[C@@H]2[C@H](CO1)[C@]1(Cl)C(Cl)=C(Cl)[C@@]2(Cl)C1(Cl)Cl` (stereo not given in full), the compound was classed as inactive in assay [1], in assay [2] and in assay [8].
As to `CC[N+](CC)(CC)CC`, the call in assay [1], in assay [2] and in [8] was inactive.
For `CN(C)c1ccc(N=O)cc1`, the result in assay [1], in assay [2] and in assay [8] was inactive.
`CC1(C)[C@H](C(=O)O[C@H](C#N)c2cccc(Oc3ccccc3)c2)[C@@H]1/C=C(\Cl)C(F)(F)F`: the compound was called inactive in [1], in assay [2], in assay [3], in assay [5], in assay [6] and in assay [7]. Besides, the AC50 in assay [4] was 1.11 µM (active) and 4.07 µM (active).
With `Cc1cc(-c2cc(C)c(N)c(C)c2)cc(C)c1N`, the AC50 in assay [1] was 25.4 µM (active). Further, the compound was classed as inactive in assay [2] and in assay [8].
For the compound `[Cl][Sn]([c]1ccccc1)([c]1ccccc1)[c]1ccccc1`, the half-maximal activity concentration (AC50) was 0.000965 µM (active) in assay [1]; 0.126 µM (active) in [3]; 0.066 µM (active) in assay [4]; 0.0817 µM (active) in assay [5]; 0.298 µM (active) in assay [6]; 436 nM (active) in assay [7]. For the same compound, the compound was called inactive in assay [2] and in assay [8].
Consider `COC(F)(C(F)(F)C(F)(F)F)C(F)(C(F)(F)F)C(F)(F)F` (stereo not given), for which the call in [1], in [2] and in assay [8] was inactive.
For `CC(F)(F)CC(F)(F)F`, the result in assay [1], in assay [2] and in assay [8] was inactive.
In the case of `COC(=O)c1cc(Oc2ccc(Cl)cc2Cl)ccc1[N+](=O)[O-]`, the outcome in [1], in assay [2] and in assay [8] was inactive.
For `N#Cc1ccncc1`, the compound was called inactive in [1], in assay [2] and in [8].
Consider `CN(N=O)c1ccc([N+](=O)[O-])cc1`, for which the compound was classed as inactive in assay [1], in assay [2] and in [8].
On to `Brc1c(Br)c(Br)c(Oc2c(Br)c(Br)c(Br)c(Br)c2Br)c(Br)c1Br`, for which the call in [1], in assay [2] and in assay [8] was inactive.
Take `O=C(Cl)OCCOCCOC(=O)Cl`: the call in [1], in assay [2] and in [8] was inactive.
With `CN(C)CCN(C)C`, the call in [1], in [2] and in [8] was inactive.
Turning to `N#CCC#N`, in assay [1], the AC50 was 10.3 µM (active). In addition, the compound was called inactive in [2] and in assay [8].
In the case of `C=CC(=O)[O][Sn]([CH2]CCC)([CH2]CCC)[CH2]CCC`, the half-maximal activity concentration (AC50) in assay [1] is 0.000682 µM (active). Moreover, the compound was classed as inactive in assay [2] and in assay [8].
With `N#Cc1ccccc1Cl`, the outcome in assay [1] and in [8] was inactive.
Take `O=S(=O)(C(Cl)(Cl)Cl)C(Cl)(Cl)Cl`: the AC50 is 20 µM (active) in [1]; 3.32 µM (active) in [3]; 1.9 µM (active) in assay [9]; 1.16 µM (active) in [4]; 0.852 µM (active) in [5]; 5.32 µM (active) in assay [6]. Also, in assay [7], the AC50 was 3820 nM (active). Besides, the compound was classed as inactive in assay [8].
For `CCOC(=O)CCN(SN(C)C(=O)Oc1cccc2c1OC(C)(C)C2)C(C)C`, the AC50 in assay [1] was 37.8 µM (active); in assay [9], 27.1 µM (active); in [4] it was 31.6 µM (active); in assay [5] it was 14.2 µM (active); in [6], 3.97 µM (active). Also, the outcome in assay [3] and in [7] was inactive.
Regarding `CCCCCCCCCCCCCl`, the AC50 in [1] was 65.2 µM (active). The outcome in assay [8] was inactive.
Turning to `CC(C=O)Cc1ccc2c(c1)OCO2` (stereo not given), the compound was called inactive in [1], in assay [10], in [3], in [9], in assay [4] and in [5]. Besides, the result in assay [6], in [7] and in assay [8] was inactive.
Take `O=[N+]([O-])c1cc([As](=O)(O)O)ccc1O`: the compound was classed as inactive in assay [1] and in assay [8].
Take `C[C@]12CC[C@@H](O)C[C@@H]1CC[C@@H]1[C@@H]2CC[C@]2(C)C(=O)CC[C@@H]12`: the compound was called inactive in assay [1], in assay [10], in assay [3], in assay [9], in [4] and in assay [5]. The outcome in [6], in [7] and in assay [8] was inactive.
